The values below come from ChEMBL document CHEMBL4513216, “Probing the Open Global Health Chemical Diversity Library for Multistage-Active Starting Points for Next-Generation Antimalarials” (ACS Infect Dis, 2020).

Structures are written as SMILES. Screen size: about 69,000 compounds; about 8,600 (12%) showed an effect of 50% or more. The entries come from a sample that favours strong results as a whole.

The experiment concerns Plasmodium berghei. In words: Screen against P. berghei liver stage (PbLuc), transformed with Luciferase, at 10uM. The following applies: tested at 10 uM. It counts as functional, HepG2.
As to `CC1(C)O[C@@](C)([C@H]2CC3(CCN(c4cnccn4)CC3)CO2)CC[C@@H]1O`, the INHIBITION is listed as 30.55%. Turning to `CC(Cn1cccn1)NC(=O)N1CCN(Cc2cccnc2)CC1` (stereo not drawn), the INHIBITION is 74.6%.

Take `CC(C(=O)NC1CCN(C)CC1)n1nc(C(F)(F)F)c(Cl)c1C1CC1` (stereo not drawn): the INHIBITION is reported as 82.4%. Take `N#Cc1ccc(C(=O)N2CCCSCC2CN2CCCC2)cc1` (stereo not drawn): the INHIBITION is reported as 40.8%. As for `O=C(NCC1CC1)[C@H]1C[C@H]2CN(C(=O)NCc3ccccc3)C[C@@H]1O2`, the INHIBITION came to 13.6%. For `Cc1cnc(N)nc1N1CCN(CCCO)CC1`, the INHIBITION is 42.1%. As for `CC(C)N1CCO[C@H]2CN(C(=O)c3ccsc3)C[C@H]21`, the INHIBITION is -5.05%. Under `c1cc(CN2CCO[C@H]3[C@H](OCC4CCCC4)CC[C@@H]32)ccn1` stands 62.6%; under `Cc1noc(Cl)c1CC(=O)N1CCC(Nc2cccnn2)CC1`, 18.04%. Consider `Cc1cnn(CC2CCCN2C(=O)c2cnc(-c3ccco3)s2)c1` (stereo not drawn), for which the INHIBITION is 15.5%. On to `CCOCC1CN(Cc2ccoc2)Cc2nn(C)cc21` (stereo not drawn), for which the INHIBITION amounted to 16.8%.

Consider `CC(C)[C@H]1CN(Cc2nccn2C)C[C@@H]1NC(=O)COCC(N)=O`, for which the INHIBITION is 44.9%. The result for `CCOC(=O)CNC(=O)NCc1cccn1Cc1ccc(F)cc1` reads 16.8%; that for `CC(C)c1nnc2n1CCN(C(=O)Cc1csc(C(C)(C)C)n1)C2`, 1.35%; that for `O=C1N(c2ccsc2)CCC12CCCN(c1ccccn1)C2` (stereo not drawn), 42.1%. The result for `Cc1nccc(C(=O)N2CCOC(c3nc(C(C)C)n[nH]3)C2)n1` (stereo not drawn) reads -65.3%; that for `Cc1nnc(N2CC[C@@H](OCC3CC3)[C@@H](Cc3ccccc3)C2)s1`, 92.5%. Under `Cn1nc(C2CCNCC2)c2c(C(=O)NC3CC3)cc(C3CC3)nc21` stands 59.8%. Regarding `CCn1cnnc1C1CCN(C(=O)c2ccc3c(c2)nnn3C)CC1`, the INHIBITION is 11.9%. Consider `Nc1nnc(C2CC(=O)N(c3ccccc3)C2)s1` (stereo not drawn), for which the INHIBITION is reported as 44.9%. The result for `Oc1nc(C2CC2)nc2c1nnn2C1CCN(Cc2ccoc2)CC1` reads 12.25%; that for `CCCS(=O)(=O)CC(=O)N1CCCC1c1noc(C2CC2)n1` (stereo not drawn), 97.2%; that for `CCc1cccc(N2CCC(NC(=O)C3CCOCC3)CC2)c1`, 21.5%. Under `Cc1ccc(CN(C)Cc2cnc(N3CCOCC3)s2)o1` stands 35.8%. `O=C([C@@H]1CC[C@@H]2[C@@H](CCN2CCOCc2ccccc2)O1)N1CCCC1`: the INHIBITION is on record as 32.1%. The result for `CC(CN1CCC(c2ccccc2)CC1)n1cnc2ccccc21` (stereo not drawn) reads 56.2%; that for `CCCn1nccc1NC(=O)CN1CCOC(Cn2cc(C)cn2)C1` (stereo not drawn), 21.9%. For `O=C(NCC1CC1)C1CCC2(CCN(C(=O)c3ccco3)CC2)O1` (stereo not drawn), the INHIBITION is -25.8%. As to `CSc1ncc(CN(C)C(C)c2cccnc2)cn1` (stereo not drawn), the INHIBITION is -1.33%. Consider `CCOC(=O)c1n[nH]cc1-c1cncn1CCCn1nc(C)cc1C`, for which the INHIBITION is given as 15.9%. The result for `C[C@H](CCO)NS(=O)(=O)c1ccc(Br)cn1` reads 21.7%; that for `N#Cc1ncn(CC(=O)N2CCCC2c2cccs2)n1` (stereo not drawn), 23.3%. As to `Cn1ccnc1-c1ccc(NCCC2COc3ccccc3O2)nn1` (stereo not drawn), the INHIBITION is reported as 34%. Under `O=C(Cn1cc(I)cn1)NCC1CCC1` stands 27.5%; under `CC(=O)Nc1ccc(Cl)c(C(=O)N(C)C(C)c2ccon2)c1` (stereo not drawn), 18.3%.

As to `Cc1nnc(SC2CCN(c3sccc3C#N)C2=O)s1` (stereo not drawn), the INHIBITION is on record as 16.8%. For `CN1CCN(Cc2cccnc2)C(=O)C12CCN(Cc1ccco1)CC2`, the INHIBITION is on record as 32.1%.

`CCOCCOC(C)C(=O)Nc1ccnn1-c1ccccc1C` (stereo not drawn): the INHIBITION is 39.7%. In the case of `CCCn1cc(S(=O)(=O)N[C@H]2CN(CC(N)=O)C[C@@H]2C2CC2)cn1`, the INHIBITION came to 37.7%. Turning to `Cc1cccc(N2N=C(C(=O)NC(C)Cc3ccco3)CCC2=O)c1` (stereo not drawn), the INHIBITION amounted to 32%. Consider `CC(C)C(NC(=O)C1CCCC1)c1cc(O)nc(-c2cccnc2)n1` (stereo not drawn), for which the INHIBITION is reported as 28.925%. The result for `Cc1nn(C)c(N2CCOCC2)c1CNCc1ccc(N(C)C)nc1` reads 51.1%. The result for `COc1ccc(C(C)N(C)Cc2nc3c(cnn3C)c(=O)[nH]2)cc1` (stereo not drawn) reads 0.7%; that for `CSc1cc2c(cc1NC(=O)NCC1CCOC1)OCCO2` (stereo not drawn), 67.3%. The result for `CC(=O)NCCNC(=O)CN1CCOC(Cn2cccn2)C1` (stereo not drawn) reads 9.29%; that for `CC(C)NC(=O)c1nc(Cn2c(C(F)F)nc3ccccc32)no1`, 62.4%; that for `CC(C)CN1CCc2[nH]cnc2C12CCN(C(=O)c1cncn1C)CC2`, 33.4%. For `O=C(c1ccccc1)N1CCC2(CCCN2c2ncccn2)CC1`, the INHIBITION is on record as -22.1%. Under `CC(=O)NCc1cccc(-n2ccnc2-c2cccc(C(=O)O)c2)c1` stands 62.1%; under `CCCNC(=O)CN1CCCC1c1nc(Cc2ccc(F)cc2)no1` (stereo not drawn), 47.4%. Under `Cc1ccc(C(=O)N2CCN(Cc3ccccc3)CC2)n1C` stands 27.6%. The result for `Cc1cccc(CN2CCOCC3(CCN(C4CCOCC4)C3)C2)n1` (stereo not drawn) reads -34.9%. For the molecule `Clc1cccc(Cl)c1CN(CCCN1CCOCC1)Cc1cccnc1`, the INHIBITION is 19.3%.
